KCNQ2 enhance – KCNQ2 (rat) channel potentiation | B-score at 10 µM | O88943 | actives 0.54% (n = 310,000) | CHO-K1 KCNQ2, FluxOR thallium flux fluorescence; stronger effect = higher value;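 active = fluorescence ratio B-score at least 3 SD of library B-scores, with initial fluorescence B-score within 3 of them, cut at about 5.3 in these data; same plate scores as AID 2156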;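 note: B-score of peak minus minimum over baseline fluorescence ratio after K+ and Tl+ stimulus; positive B-score means potentiation of KCNQ2 with more thallium influx and brighter signal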
Target sequence (O88943 whole entry, looked up): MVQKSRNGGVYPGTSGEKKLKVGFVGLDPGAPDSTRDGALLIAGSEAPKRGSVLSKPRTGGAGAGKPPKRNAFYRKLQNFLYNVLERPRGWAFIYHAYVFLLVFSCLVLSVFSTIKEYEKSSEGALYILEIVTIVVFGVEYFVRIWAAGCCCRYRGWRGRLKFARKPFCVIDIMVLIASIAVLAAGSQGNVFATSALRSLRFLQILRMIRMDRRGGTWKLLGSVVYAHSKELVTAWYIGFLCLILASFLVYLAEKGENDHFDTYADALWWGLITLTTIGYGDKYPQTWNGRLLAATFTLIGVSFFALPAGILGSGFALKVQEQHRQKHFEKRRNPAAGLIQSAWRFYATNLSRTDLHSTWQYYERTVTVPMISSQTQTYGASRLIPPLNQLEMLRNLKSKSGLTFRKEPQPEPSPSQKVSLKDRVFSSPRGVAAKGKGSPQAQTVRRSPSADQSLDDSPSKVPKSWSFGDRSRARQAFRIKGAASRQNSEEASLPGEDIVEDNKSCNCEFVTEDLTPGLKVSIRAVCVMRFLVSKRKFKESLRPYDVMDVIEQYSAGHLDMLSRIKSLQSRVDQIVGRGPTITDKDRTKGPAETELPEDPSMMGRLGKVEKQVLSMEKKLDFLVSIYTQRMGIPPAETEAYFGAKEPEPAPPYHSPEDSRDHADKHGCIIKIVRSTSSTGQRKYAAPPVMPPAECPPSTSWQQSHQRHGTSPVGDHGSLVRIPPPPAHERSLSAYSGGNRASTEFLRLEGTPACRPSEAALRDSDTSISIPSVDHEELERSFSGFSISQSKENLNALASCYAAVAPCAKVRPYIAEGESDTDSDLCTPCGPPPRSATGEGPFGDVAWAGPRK
KCNQ2 inh – blocks the rat KCNQ2 potassium channel; CHO-K1 KCNQ2, FluxOR thallium flux, 20 min; stronger effect = lower value; B-score at 10 µM; actives 1.1% (n = 310,000); AID 2156;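 active = fluorescence ratio B-score at most minus 3 library SDs, with starting brightness B-score within 2 library SDs, cut at about -5.5 in these data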
* hit, by the source's call. An excerpt weighted towards active compounds, which were near 1.6% of everything screened.

What do the screens show for `Cc1ccc(C(C)(C)C)c(OCCCn2ccnc2)c1`?
KCNQ2 inh: inactive

What do the screens show for `COc1ccc(-n2cccc2/C=C/[N+](=O)[O-])cc1`?
KCNQ2 enhance: -6.5; KCNQ2 inh: -6.5*

What do the screens show for `COc1ccc(-n2c(C)cc(/C=C3\SC(=S)NC3=O)c2C)cc1`?
KCNQ2 inh: inactive

Results for CN(C)c1ccc(-c2c(-c3ccc4c(c3)OCO4)noc2-c2ccsc2)cn1 ?
KCNQ2 enhance: -5.9; KCNQ2 inh: -5.9*

What do the screens show for `Oc1ccc(Nc2nc(-c3ccc4ccccc4c3)cs2)cc1`?
KCNQ2 inh: inactive

Results for Cc1cccc(NC(=O)Cn2nnc3sc4c(c3c2=O)CC(C)(C)OC4)c1 ?
KCNQ2 inh: inactive

How did CN(C)C=NC(=O)c1[nH]c2ccc(Cl)cc2c1-c1ccccc1 do in these assays?
KCNQ2 inh: inactive

How did C/C(=C\c1ccccc1)C(=O)N1CCN(c2cccc(C(F)(F)F)c2)CC1 do in these assays?
KCNQ2 enhance: -6.2; KCNQ2 inh: -6.2*

Results for COc1ccc(CCNC(=O)CCc2cn(C)c3ccccc23)c(OC)c1OC ?
KCNQ2 enhance: 1.7; KCNQ2 inh: inactive

How did COc1ccccc1NC(=O)COC(=O)/C=C/c1ccccc1[N+](=O)[O-] do in these assays?
KCNQ2 enhance: 2.3; KCNQ2 inh: inactive

How did CCC(C)c1ccc(S(=O)(=O)N2CCN3CCCC3C2)cc1 (configuration not stated) do in these assays?
KCNQ2 inh: inactive

Results for Cc1ccc(-n2c(SCC(N)=O)nc3c(c2=O)C2(CCCC2)Cc2ccccc2-3)cc1 ?
KCNQ2 enhance: -5.6; KCNQ2 inh: -5.6*

Results for COc1ccc(C[C@H]2CN3C(=NC[C@@H]3Cc3ccccc3)N2CCNC(=O)c2ccc(C)c(Br)c2)cc1 ?
KCNQ2 enhance: -5.8; KCNQ2 inh: -5.8*

What do the screens show for `CC(c1ccccc1C(O)c1ccccc1)N(C)C` (configuration not stated)?
KCNQ2 enhance: 0.59; KCNQ2 inh: inactive

Results for CCn1cc(C2=NC(c3ccccc3)CO2)c2ccccc21 (configuration not stated) ?
KCNQ2 enhance: -5.7; KCNQ2 inh: -5.7*

How did COc1ccccc1C(=O)NCCOc1ccc(C(C)(C)C)cc1 do in these assays?
KCNQ2 enhance: -5.8; KCNQ2 inh: -5.8*

Results for CN(C(=O)C1CCCCC1)C1CCS(=O)(=O)C1 (configuration not stated) ?
KCNQ2 inh: inactive

Results for CC(C)Oc1cccc(-c2cc(C(=O)N3CCN(c4ncccn4)CC3)c3ccccc3n2)c1 ?
KCNQ2 enhance: -7.2; KCNQ2 inh: -7.2*

How did CCOC(=O)COc1c(/C=N\O)cc(Cl)cc1OC do in these assays?
KCNQ2 inh: inactive

Results for Cc1cccc(C(=O)Nc2nnc(C3=COCCO3)o2)c1 ?
KCNQ2 enhance: 18*; KCNQ2 inh: inactive

How did CCOc1ccc(CC(=O)Nc2ccc(S(=O)(=O)N3CCCC3)cc2)cc1 do in these assays?
KCNQ2 inh: inactive

Results for c1ccc(Nc2nc(NCC3CCCO3)c3ccccc3n2)cc1 (configuration not stated) ?
KCNQ2 inh: inactive

Results for COc1ccc(CCNC(=O)c2cc(C(=O)c3cc(C)ccc3O)cn(CCc3ccc(OC)cc3)c2=O)cc1 ?
KCNQ2 enhance: -7.3; KCNQ2 inh: -7.3*

Results for O=C1CCc2cc(S(=O)(=O)Nc3ccccc3)cc3c2N1CCC3 ?
KCNQ2 enhance: 1.8; KCNQ2 inh: inactive

How did OCC1(Cc2cccc(Cl)c2)CCCN(Cc2ccc(F)c(F)c2)C1 (configuration not stated) do in these assays?
KCNQ2 inh: inactive

How did O=C(NC(Cc1ccccc1)C(=O)NCCc1ccccn1)c1ccccc1 (configuration not stated) do in these assays?
KCNQ2 enhance: 1.3; KCNQ2 inh: inactive

How did O=C(NCc1ccc(Cl)c(Cl)c1)C1CCCC1 do in these assays?
KCNQ2 enhance: 1.9; KCNQ2 inh: inactive

What do the screens show for `CCCN(CCC)CC(O)Cn1cc(/C=C/C(=O)c2ccccc2)c2ccccc21` (configuration not stated)?
KCNQ2 enhance: -6.3; KCNQ2 inh: -6.3*

What do the screens show for `CCC(=O)c1ccc(OCC(O)CN(CCc2ccccc2)Cc2ccccc2)cc1` (configuration not stated)?
KCNQ2 enhance: -7.6; KCNQ2 inh: -7.6*

What do the screens show for `O=C1NC(=S)S/C1=C\c1coc2ccccc2c1=O`?
KCNQ2 enhance: 1.7; KCNQ2 inh: inactive

How did CCOc1nc(NC2CCCC2)nc(N2CCC(C)CC2)n1 do in these assays?
KCNQ2 inh: inactive

How did Cc1noc(C)c1CSCC(=O)N1CCN(c2ccc(F)cc2)CC1 do in these assays?
KCNQ2 inh: inactive
